Records with an inconclusive call do not appear. The source made the active and inactive calls. Calls come from the whole dose curve; as a rule, active = well fitted curve in either direction with a large enough effect (not every such curve was filed as active); inconclusive = small, poorly fitted or top-dose-only effect, or another doubt; inactive = flat fitted curve, though single readings scatter.
These molecules were tested against Mitogen-activated protein kinase 10 (Mus musculus) (UniProt Q61831) (assay: JNK3 AlphaScreen Assay (AID 530;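 note: kinase came from lysate of stimulated human HepG2 cells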)). Conditions: JNK3 lysate, c-Jun phosphorylation; series mostly up to 57.1 µM.
Procedure, shortened: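 Phosphorylation of biotinylated GST-cJun(1-79) at Ser73 is measured by AlphaScreen proximity luminescence. Enzyme is JNK3 in HepG2 lysates activated with interleukin-1beta and tumor necrosis factor alpha; ATP is 10 uM final.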
In the case of `CC1N(P(=O)(c2ccccc2)c2ccccc2)CC(O)(c2ccccc2)CC12CC2` (stereo not drawn), the outcome is reported as “inactive”. For `O=C(Oc1ccc([N+](=O)[O-])cc1)N1CCC(N2CCCCC2)CC1`, the outcome was “inactive”. For `CCCc1cc2c(n1Cc1ccco1)C(C)C1CN(C(=O)c3ccccc3)C(C)(C(=O)OC)C21` (stereo not drawn), the outcome was “inactive”. In the case of `C[C@@]1([C@@H](NP(=O)(c2ccccc2)c2ccccc2)c2ccccc2)C[C@H]1CCO`, the outcome is reported as “inactive”. With `O=P(N[C@@H](c1ccccc1)[C@@H]1C[C@H]1CO)(c1ccccc1)c1ccccc1` the outcome was “inactive”. For `C[C@@H]1O[C@@H](O[C@H]2C[C@@H](O)[C@]3(CO)[C@@H]4[C@@H](O)C[C@]5(C)[C@H](C6=CC(=O)OC6)CC[C@@]5(O)[C@H]4CC[C@@]3(O)C2)[C@H](O)[C@H](O)[C@@H]1O`, the outcome was “inactive”. With `C=C(CC1(CNP(=O)(c2ccccc2)c2ccccc2)CC1)c1ccccc1` the outcome was “inactive”. In the case of `COC(=O)[C@@]1(Cc2ccc(F)cc2)[C@H]2c3cc(C(=O)N(C)C)[nH]c3C[C@H]2CN1C(=O)c1ccccc1`, the outcome is reported as “inactive”. `COC(=O)[C@@H]1C[C@H]1[C@@H](NP(=O)(c1ccccc1)c1ccccc1)c1ccccc1` was tested, and the outcome was “inactive”. `CCN1C[C@@]2(COC)[C@H](O)C[C@H](OC)[C@@]34[C@@H]5C[C@@]6(O)[C@H](OC(=O)c7ccccc7)[C@H]5[C@@](OC(C)=O)([C@H]([C@@H](OC)[C@H]23)[C@H]14)[C@H](O)[C@@H]6OC` was tested, and the outcome was “inactive”. For `COC(=O)[C@H]1C[C@@H]1[C@H](NP(=O)(c1ccccc1)c1ccccc1)c1ccccc1`, the outcome was “inactive”. In the case of `C[C@@H]1O[C@H](O[C@H]2C[C@@H](O)[C@]3(CO)[C@H]4[C@H](O)C[C@]5(C)[C@@H](C6=CC(=O)OC6)CC[C@@]5(O)[C@H]4CC[C@]3(O)C2)[C@@H](O)[C@H](O)[C@H]1O`, the outcome is reported as “inactive”. `COC(=O)[C@@H]1C[C@@]1(C)[C@@H](NP(=O)(c1ccccc1)c1ccccc1)c1ccccc1` was tested, and the outcome was “inactive”. `CCCC/C=C/[C@@H](NP(=O)(c1ccccc1)c1ccccc1)c1ccccc1OC` was tested, and the outcome was “inactive”. `CCCC[C@@H]1C[C@H]1C(NP(=O)(c1ccccc1)c1ccccc1)c1ccc(Cl)cc1` (stereo partly drawn) was tested, and the outcome was “inactive”. For `CNC(=O)[C@H]1C[C@@H]1[C@H](NP(=O)(c1ccccc1)c1ccccc1)c1ccccc1`, the outcome was “inactive”. For `O=C1C[C@@H]2OCC=C3CN4CC[C@]56c7ccccc7N1[C@H]5[C@@H]2[C@H]3C[C@@H]46`, the outcome was “inactive”. With `COC(=O)[C@]1(C)C[C@H]1[C@H](NP(=O)(c1ccccc1)c1ccccc1)c1ccccc1` the outcome was “inactive”. With `C=C[C@@H]1C[C@@]1(C)[C@@H](NP(=O)(c1ccccc1)c1ccccc1)c1ccccc1` the outcome was “inactive”. For `c1ccc2ncccc2c1`, the outcome was “inactive”. For `CCCc1cc2c(n1Cc1cccc(Cl)c1)C(C)C1CN(C(=O)c3ccccc3)C(C)(C(=O)OC)C21` (stereo not drawn), the outcome was “inactive”. For `COC(=O)C1(C)C=C2C(=C(C)C(=O)C2C)CN1` (stereo not drawn), the outcome was “inactive”. In the case of `C=C(C)c1ccccc1`, the outcome is reported as “inactive”. For `COC(=O)[C@@]1(Cc2ccccc2)[C@H]2c3cc(C(=O)N(C)C)[nH]c3C[C@H]2CN1C(=O)c1ccccc1`, the outcome was “inactive”. In the case of `O=C(O)[C@H]1C[C@@H]1[C@H](NP(=O)(c1ccccc1)c1ccccc1)c1ccccc1`, the outcome is reported as “inactive”. `O=P(c1ccccc1)(c1ccccc1)N1CC2(CC2)CC(O)(c2ccccc2)C1` (stereo not drawn) was tested, and the outcome was “inactive”. In the case of `COC(=O)[C@@H]1C[C@@H]1[C@@H](NP(=O)(c1ccccc1)c1ccccc1)c1ccccc1`, the outcome is reported as “inactive”. In the case of `COc1ccc2c(c1OC)C(=O)O[C@@H]2[C@H]1c2cc3c(cc2CCN1C)OCO3`, the outcome is reported as “inactive”. With `CCCC/C(C)=C/[C@@H](NP(=O)(c1ccccc1)c1ccccc1)c1ccccc1` the outcome was “inactive”. With `CCCc1cc2c(n1Cc1ccc(C)cc1)C(C)C1CN(C(=O)c3ccccc3)C(C)(C(=O)OC)C21` (stereo not drawn) the outcome was “inactive”. For `C=C(CC1(C(C)NP(=O)(c2ccccc2)c2ccccc2)CC1)c1ccccc1` (stereo not drawn), the outcome was “inactive”. In the case of `COC(=O)[C@@]1(Cc2ccccc2)[C@H]2c3cc(C(=O)N(C)C)n(C)c3C[C@H]2CN1C(=O)c1ccccc1`, the outcome is reported as “inactive”. With `CNC(=O)[C@@H]1C[C@H]1[C@@H](NP(=O)(c1ccccc1)c1ccccc1)c1ccccc1` the outcome was “inactive”.

Reference: PubChem BioAssay (NCATS)
